Records with an inconclusive call do not appear. A call without a number means that no potency is given here. The source made the active and inactive calls. The call rests on the fitted dose curve.
Test: qHTS assay to identify small molecule antagonists of the sonic hedgehog signaling (Shh) pathway (AID 1259369); further: nearly all actives have a fitted effect of over 45% in size
Settings: NIH/3T3 Gli1-Luc reporter, Shh antagonist, luminescence 24 h; series mostly up to 92.4 µM
Excerpt: U.S. Tox21 Program National Center for Advancing Translational Sciences [NCATS] NIH Chemical Genomics Center [NCGC] U.S. Environmental Protection Agency [EPA] National Institutes of Environmental Health Sciences [NIEHS] National Toxicology Program [NTP] U.S. Food and Drug Administration [FDA] Tox21 Assay Overview: The sonic hedgehog (Shh) pathway is essential for normal embryonic development. Dysregulation of the Shh pathway can cause severe developmental defects in organs. Therefore chemicals that interfere with the pathway are potential developmental toxicants. A cell line designated 3T3Gli1-Luc (DMB/OARSA/CFSAN/FDA, Laurel, MD), a NIH/3T3 derived clone containing stably integrated Gli1-Luc reporter is used to detect chemical interference of the Shh pathway, by changes in the expression of the firefly Luc gene under the control of the Gli1 transcriptional response element. This cell line was used to screen Tox21 libraries for identifying and prioritizing the potential developmental toxicants that interfere Shh pathway. Conditioned medium-stimulated mode was used to screen for chemicals inhibiting Shh signaling.
Tox21 Assay Protocol Summary: 3T3 Gli1-Luc cells were dispensed at 2,000 per well in 5uL of culture medium into white solid bottom 1536-well plates (Greiner Bio-One, Monroe, NC) using a Multidrop Combi (Thermo Scientific, Waltham, MA) dispenser. The assay plates were incubated at 37 C and 5% CO2 for 4hr, and then 23nL of compounds dissolved in DMSO and positive control were transferred using a Pintool station (Wako, San Diego, CA). The compound transfer was followed by the addition of 1ul conditioned medium or assay buffer using two separate tips of Flying Reagent Dispenser (FRD, Aurora Discovery, San Diego, CA). The assay plates were incubated at 37C and 5% CO2 for 24hr. For luciferase read, 4uL of Amplite Luciferase reporter gene assay reagent (AAT Bioquest, Inc. Sunnyvale, CA) was added to each well of the assay plates using FRD and incubated at room temperature for 30min. The luminescence signal was measured using a ViewLux plate reader (Perkin Elmer, Shelton, CT).
Potency means the concentration at half of the fitted maximal effect.

| SMILES | Potency | activity change, negative = inhibition |
| --- | --- | --- |
| Nc1ccc(Oc2ccc(N)c(N)c2)cc1 | inactive |  |
| Cn1cnc2c(F)c(Nc3ccc(Br)cc3Cl)c(C(=O)NOCCO)cc21 | inactive |  |
| FC(F)(F)C(Cl)(Cl)Cl | inactive |  |
| C=CC1CO1 (stereo not given) | inactive |  |
| Cc1ccc([N+](=O)[O-])c(N)c1 | 18.9 µM (active) |  |
| CC(C)NC[C@@H](O)COc1cccc2ccccc12 | inactive |  |
| Oc1ccccc1F | inactive |  |
| NC(Cc1ccc(F)cc1)C(=O)O (stereo not given) |  | -11.4% [at 8.39 µM] (inactive) |
| CC(C)O | 29.3 µM (active) |  |
| CC(C)OC(C)C | inactive |  |
| CC[C@H]1CC[C@H](NCc2cc3c(cc2OC)[C@H]2C[C@H]2C(=O)N3C)[C@H](c2ccccc2)N1 | 4.33 µM (active) |  |
| NNS(=O)(=O)c1ccc(Oc2ccc(S(=O)(=O)NN)cc2)cc1 | inactive |  |
| CC(CNC1CCCCC1)OC(=O)c1ccccc1 (stereo not given) | inactive |  |
| CC(=O)Oc1cc(C(C)C)c(OCCN(C)C)cc1C | inactive |  |
| CC1=C(O)C(=O)OC1C (stereo not given) | inactive |  |
| CCC(=O)O[C@]1(C(=O)SCF)[C@H](C)C[C@H]2[C@@H]3C[C@H](F)C4=CC(=O)C=C[C@]4(C)[C@@]3(F)[C@@H](O)C[C@@]21C | inactive |  |
| OCCN(CCO)CCN(CCO)CCO | inactive |  |
| CC(=O)Nc1ccc(C)c(Cl)c1 | inactive |  |
| Cc1cc(NS(=O)(=O)c2ccc(N)cc2)nc(C)n1 | inactive |  |
| CC(C)(CO)[C@@H](O)C(=O)NCCC(=O)O | inactive |  |

| SMILES | Potency | activity change, negative = inhibition |
| --- | --- | --- |
| CO[C@@]1(NC(=O)CSCC#N)C(=O)N2C(C(=O)O)=C(CSc3nnnn3C)CS[C@@H]21 | inactive |  |
| FC(F)(F)C(F)(F)C(F)(F)C(F)(F)C(F)(F)C(F)(F)C(F)(F)C(F)(F)Br | inactive |  |
| COC(=O)c1ccc2cc(C(=O)OC)ccc2c1 | 9.93 µM (active) |  |
| COC(=O)c1ccc(OC)cc1 | inactive |  |
| CC1(O)CSC(C)(O)CS1 (stereo not given) | inactive |  |
| Cc1ccc(C=O)s1 | 48.6 µM (active) |  |
| CCOC(=O)c1cc(=O)c2c(OCC(COc3cccc4oc(C(=O)OCC)cc(=O)c34)OC(=O)[C@@H](N)CCCCN)cccc2o1 | inactive |  |
| C=O | inactive |  |
| CCC(=O)Nc1ccc(O)cc1 | inactive |  |
| c1ccc(CN(CC2=NCCN2)c2ccccc2)cc1 | inactive |  |
| CCCC(CCC)(C(=O)OCC)C(=O)OCC | inactive |  |
| CCOC(=O)NCCC[Si](OCC)(OCC)OCC | inactive |  |
| CN(CC1(C)CCCO1)S(=O)(=O)c1ccc(Cl)c(S(N)(=O)=O)c1 (stereo not given) | inactive |  |
| O=C1CCC(C2CCCCC2)CC1 | inactive |  |
| O=Cc1ccc(O)c(O)c1O | 26.6 µM (active) |  |
| N#CSCC(=O)O | inactive |  |
| CC(=O)OC(C)OC(C)=O | inactive |  |
| CC1(C)S[C@@H]2[C@H](NC(=O)C(C(=O)O)c3ccccc3)C(=O)N2[C@H]1C(=O)O (stereo not given in full) | inactive |  |
| C=CC(C)(O)CC/C=C(\C)CCC=C(C)C (stereo not given) | inactive |  |
| CC(C)=CCC[C@](C)(O)[C@@H]1CC=C(C)CC1 | inactive |  |
